Common to all, as to test: growth (OD600 after 10 h); higher = more growth (less inhibition)
In assay [1] the test system is E. coli TESEC Alr+ wild-type control. Particulars: compound 0.1 mM; raw OD600 reference: median of DMSO wells 0.241, cell-free background 0.041. On the procedure:
(§1)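 TESEC Mtb Alr E. coli, or the Alr+ wild-type control, in 384-well plates with Prestwick library compounds at 0.1 mM and 1% DMSO, across arabinose induction levels of 1E3 to 1E7 nM. Growth is read as OD600 after 10 h at 37 °C in triplicate biological replicates.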

Assay [2] concerns E. coli TESEC Mtb Alr. To be noted: compound 0.1 mM. How it is done: as §1
The subject of another assay is E. coli TESEC Mtb Asd. To be noted: compound 0.1 mM. On the procedure: (§2)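 TESEC E. coli strains in which the native enzyme is deleted and replaced by arabinose-inducible Mtb Asd, DapB, CysH or TrpD, each grown in its selective medium. Strains were screened against the Prestwick library at 0.1 mM and 1% DMSO in 384-well format at low and high arabinose induction. Growth is read as OD600 after 10 h in triplicate.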

The subject of a further assay is E. coli TESEC Mtb DapB. Particulars: compound 0.1 mM. How it is done:
as §2

Assay [3] relates to E. coli TESEC Alr+ wild-type control. Particulars: compound 0.1 mM; raw OD600 reference: median of DMSO wells 0.49, cell-free background 0.052. How it is done:
(§3)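 TESEC Mtb Alr E. coli (ΔaraC ΔtolC ΔentC Δalr ΔdadX, arabinose-inducible Mtb Alr) or the Alr+ wild-type control strain, grown in defined M9-fructose medium without D-alanine in 96-well plates with Prestwick library compounds at 0.1 mM and 1% DMSO. Low Alr induction is 0.1 µM arabinose and high induction is 10 mM arabinose.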

Assay [4] deals with E. coli TESEC Mtb Alr. To be noted: compound 0.1 mM. On the procedure: as §3
This is another data set of the same source.

Setting [5] is: arabinose 1000 nM, raw OD600 reference: median of DMSO wells 0.294, cell-free background 0.041.
Where [6] appears, read: arabinose 10000 nM, raw OD600 reference: median of DMSO wells 0.264, cell-free background 0.041.
The mark [7] stands for this setting: arabinose 100000 nM, raw OD600 reference: median of DMSO wells 0.201, cell-free background 0.041.
Setting [8] is: arabinose 1000000 nM, raw OD600 reference: median of DMSO wells 0.193, cell-free background 0.041.
The mark [9] stands for this setting: arabinose 10000000 nM, raw OD600 reference: median of DMSO wells 0.146, cell-free background 0.041.
Where [10] appears, read: arabinose induction (level): High, raw OD600 reference: median of DMSO wells 0.331, cell-free background 0.041.
The mark [11] stands for this setting: arabinose induction (level): Low, raw OD600 reference: median of DMSO wells 0.417, cell-free background 0.041.
Setting [12] is: arabinose induction (level): High, raw OD600 reference: median of DMSO wells […], cell-free background 0.041.
Where [13] appears, read: arabinose induction (level): Low, raw OD600 reference: median of DMSO wells 0.227, cell-free background 0.041.
The mark [14] stands for this setting: arabinose 100 nM, raw OD600 reference: median of DMSO wells 0.413, cell-free background 0.052.
Where [15] appears, read: arabinose 10000000 nM, raw OD600 reference: median of DMSO wells […], cell-free background 0.052.

Counter-ions that a name gives are not always drawn. ± gives the standard deviation of the averaged measurements.

Take `Nc1nnc(-c2cccc(Cl)c2Cl)c(N)n1` [Lamotrigine]: the growth in assay [1] was 0.14 ± 0.0084; with E. coli TESEC Mtb Alr [2] (setting [5]), 0.206 ± 0.028; with E. coli TESEC Mtb Alr [2] (setting [6]) it was 0.203 ± 0.0052; in the assay with E. coli TESEC Mtb Alr [2] (setting [7]), 0.216 ± 0.014; with E. coli TESEC Mtb Alr [2] (setting [8]) it was 0.21 ± 0.0054; with E. coli TESEC Mtb Alr [2] (setting [9]), 0.179 ± 0.0078. In addition, the growth is 0.236 ± 0.025 with E. coli TESEC Mtb Asd (setting [10]); 0.168 ± 0.019 in the assay with E. coli TESEC Mtb Asd (setting [11]); 0.213 ± 0.015 with E. coli TESEC Mtb DapB (setting [12]); 0.132 ± 0.0074 in the assay on E. coli TESEC Mtb DapB (setting [13]); 0.46 ± 0.021 in assay [3]; 0.413 ± 0.029 with E. coli TESEC Mtb Alr [4] (setting [14]). In addition, the growth with E. coli TESEC Mtb Alr [4] (setting [15]) was 0.386 ± 0.029.

For `O=C(O)Cc1sc(-c2ccccc2)nc1-c1ccc(Cl)cc1` [Fentiazac], the growth in assay [1] was 0.168 ± 0.0065; in the assay with E. coli TESEC Mtb Alr [2] (setting [5]) it was 0.17 ± 0.0076; in the assay with E. coli TESEC Mtb Alr [2] (setting [6]) it was 0.137 ± 0.0036; in the assay with E. coli TESEC Mtb Alr [2] (setting [7]), 0.165 ± 0.0017; in the assay on E. coli TESEC Mtb Alr [2] (setting [8]) it was 0.152 ± 0.0063; in the assay with E. coli TESEC Mtb Alr [2] (setting [9]), 0.158 ± 0.0089. Besides, the growth in the assay on E. coli TESEC Mtb Asd (setting [10]) worked out at 0.189 ± 0.0056; in the assay with E. coli TESEC Mtb Asd (setting [11]), 0.187 ± 0.018; in the assay on E. coli TESEC Mtb DapB (setting [12]) it was 0.206 ± 0.012; in the assay on E. coli TESEC Mtb DapB (setting [13]) it was 0.223 ± 0.029; in assay [3], 0.286 ± 0.012; in the assay on E. coli TESEC Mtb Alr [4] (setting [14]), 0.141 ± 0.064. Further, the growth with E. coli TESEC Mtb Alr [4] (setting [15]) turned out to be 0.14 ± 0.033.

Regarding `COc1ccc(C[C@@H]2c3cc(OC)c(OC)cc3CC[N@+]2(C)CCC(=O)OCCCCCOC(=O)CC[N@@+]2(C)CCc3cc(OC)c(OC)cc3[C@H]2Cc2ccc(OC)c(OC)c2)cc1OC` [Cisatracurium besylate], the growth in assay [1] amounted to 0.188 ± 0.0083; in the assay on E. coli TESEC Mtb Alr [2] (setting [5]), 0.307 ± 0.0083; in the assay with E. coli TESEC Mtb Alr [2] (setting [6]), 0.242 ± 0.014; in the assay with E. coli TESEC Mtb Alr [2] (setting [7]), 0.166 ± 0.0072; with E. coli TESEC Mtb Alr [2] (setting [8]), 0.119 ± 0.0042; with E. coli TESEC Mtb Alr [2] (setting [9]) it was 0.156 ± 0.0018. Further, the growth was 0.307 ± 0.04 in the assay on E. coli TESEC Mtb Asd (setting [10]); 0.414 ± 0.032 in the assay on E. coli TESEC Mtb Asd (setting [11]); 0.168 ± 0.022 in the assay with E. coli TESEC Mtb DapB (setting [12]); 0.209 ± 0.021 with E. coli TESEC Mtb DapB (setting [13]); 0.497 ± 0.054 in assay [3]; 0.411 ± 0.0072 in the assay with E. coli TESEC Mtb Alr [4] (setting [14]). In the assay with E. coli TESEC Mtb Alr [4] (setting [15]), this molecule gave a growth of 0.304 ± 0.0097.

Turning to `CCN(CCO)CCCC(C)Nc1ccnc2cc(Cl)ccc12` (centres undefined) [Hydroxychloroquine sulfate], the growth in assay [1] is 0.228 ± 0.0034; in the assay with E. coli TESEC Mtb Alr [2] (setting [5]), 0.282 ± 0.011; with E. coli TESEC Mtb Alr [2] (setting [6]) it was 0.27 ± 0.0028; with E. coli TESEC Mtb Alr [2] (setting [7]), 0.19 ± 0.015; in the assay on E. coli TESEC Mtb Alr [2] (setting [8]) it was 0.1939 ± 0.0019; in the assay on E. coli TESEC Mtb Alr [2] (setting [9]) it was 0.147 ± 0.0019. For the same molecule, the growth in the assay with E. coli TESEC Mtb Asd (setting [10]) was found to be 0.265 ± 0.052; in the assay with E. coli TESEC Mtb Asd (setting [11]) it was 0.352 ± 0.013; with E. coli TESEC Mtb DapB (setting [12]), 0.198 ± 0.0048; in the assay on E. coli TESEC Mtb DapB (setting [13]), 0.24 ± 0.04; in assay [3], 0.54 ± 0.024; in the assay with E. coli TESEC Mtb Alr [4] (setting [14]), 0.405 ± 0.01. The molecule also registered a growth in the assay with E. coli TESEC Mtb Alr [4] (setting [15]) of 0.354 ± 0.017.

Consider `CCCc1cc(C(N)=S)ccn1` [Prothionamide], for which the growth was determined as 0.245 ± 0.011 in assay [1]; 0.295 ± 0.0059 with E. coli TESEC Mtb Alr [2] (setting [5]); 0.269 ± 0.013 with E. coli TESEC Mtb Alr [2] (setting [6]); 0.184 ± 0.028 in the assay on E. coli TESEC Mtb Alr [2] (setting [7]); 0.174 ± 0.014 in the assay with E. coli TESEC Mtb Alr [2] (setting [8]); 0.136 ± 0.0019 in the assay on E. coli TESEC Mtb Alr [2] (setting [9]). Besides, the growth amounted to 0.231 ± 0.011 with E. coli TESEC Mtb Asd (setting [10]); 0.388 ± 0.046 in the assay with E. coli TESEC Mtb Asd (setting [11]); 0.208 ± 0.013 in the assay on E. coli TESEC Mtb DapB (setting [12]); 0.221 ± 0.036 in the assay on E. coli TESEC Mtb DapB (setting [13]); 0.57 ± 0.0073 in assay [3]; 0.414 ± 0.013 in the assay on E. coli TESEC Mtb Alr [4] (setting [14]). In the assay on E. coli TESEC Mtb Alr [4] (setting [15]), this molecule had a growth of 0.36 ± 0.021.

Regarding `N=C(N)N1CCc2ccccc2C1` [Debrisoquin sulfate], the growth in assay [1] is 0.237 ± 0.0047; with E. coli TESEC Mtb Alr [2] (setting [5]), 0.288 ± 0.013; with E. coli TESEC Mtb Alr [2] (setting [6]) it was 0.254 ± 0.0074; with E. coli TESEC Mtb Alr [2] (setting [7]), 0.222 ± 0.036; in the assay on E. coli TESEC Mtb Alr [2] (setting [8]) it was 0.174 ± 0.0076; with E. coli TESEC Mtb Alr [2] (setting [9]), 0.147 ± 0.0083. Also, the growth in the assay on E. coli TESEC Mtb Asd (setting [10]) came out at 0.373 ± 0.058; in the assay with E. coli TESEC Mtb Asd (setting [11]) it was 0.373 ± 0.027; in the assay with E. coli TESEC Mtb DapB (setting [12]) it was 0.209 ± 0.022; with E. coli TESEC Mtb DapB (setting [13]) it was 0.22 ± 0.039; in assay [3], 0.567 ± 0.039; in the assay with E. coli TESEC Mtb Alr [4] (setting [14]), 0.406 ± 0.01. Besides, the growth in the assay with E. coli TESEC Mtb Alr [4] (setting [15]) came to 0.334 ± 0.013.

On to `COCCCC/C(=N\OCCN)c1ccc(C(F)(F)F)cc1` [Fluvoxamine maleate], for which the growth in assay [1] worked out at 0.225 ± 0.0049; in the assay on E. coli TESEC Mtb Alr [2] (setting [5]), 0.274 ± 0.0066; in the assay with E. coli TESEC Mtb Alr [2] (setting [6]), 0.26 ± 0.013; in the assay on E. coli TESEC Mtb Alr [2] (setting [7]), 0.214 ± 0.016; in the assay with E. coli TESEC Mtb Alr [2] (setting [8]), 0.133 ± 0.0052; with E. coli TESEC Mtb Alr [2] (setting [9]), 0.136 ± 0.0081. Besides, the growth with E. coli TESEC Mtb Asd (setting [10]) was determined as 0.295 ± 0.079; with E. coli TESEC Mtb Asd (setting [11]) it was 0.231 ± 0.044; in the assay on E. coli TESEC Mtb DapB (setting [12]), 0.183 ± 0.014; in the assay on E. coli TESEC Mtb DapB (setting [13]) it was 0.229 ± 0.05; in assay [3] it was 0.518 ± 0.051; in the assay on E. coli TESEC Mtb Alr [4] (setting [14]), 0.416 ± 0.0072. Further, the growth with E. coli TESEC Mtb Alr [4] (setting [15]) was determined as 0.319 ± 0.0054.

Turning to `COc1ccc(NS(=O)(=O)c2ccc(N)cc2)nn1` [Sulfamethoxypyridazine], the growth worked out at 0.2402 ± 0.0024 in assay [1]; 0.296 ± 0.011 in the assay with E. coli TESEC Mtb Alr [2] (setting [5]); 0.236 ± 0.0055 in the assay on E. coli TESEC Mtb Alr [2] (setting [6]); 0.226 ± 0.024 in the assay with E. coli TESEC Mtb Alr [2] (setting [7]); 0.181 ± 0.0072 with E. coli TESEC Mtb Alr [2] (setting [8]); 0.141 ± 0.0061 in the assay on E. coli TESEC Mtb Alr [2] (setting [9]). Also, the growth with E. coli TESEC Mtb Asd (setting [10]) was determined as 0.355 ± 0.042; in the assay with E. coli TESEC Mtb Asd (setting [11]), 0.393 ± 0.016; in the assay on E. coli TESEC Mtb DapB (setting [12]) it was 0.203 ± 0.012; in the assay with E. coli TESEC Mtb DapB (setting [13]), 0.22 ± 0.01; in assay [3] it was 0.459 ± 0.011; in the assay with E. coli TESEC Mtb Alr [4] (setting [14]), 0.408 ± 0.0075. The same molecule came in with a growth with E. coli TESEC Mtb Alr [4] (setting [15]) of 0.367 ± 0.018.
